The campaign covered roughly 300,000 compounds. About 2,700 (0.9%) were called active. This excerpt belongs to a sample that is enriched for actives. Values without a mark were called inactive.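 The calls were made as follows: active = mean inhibition of at least 30% with at least half of replicates also reaching 30%; inconclusive = no clear call, values can overlap the other calls; inactive = the rest.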
Molecular target: Golgi-associated PDZ and coiled-coil motif-containing protein (Homo sapiens) (UniProt Q9HD26)
Assay: untagged CAL PDZ binding inhibitors, primary screen, biochemical, fluorescence polarization, HTS (AID 602252);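 also: 0% = DMSO neutral control and 100% = excess unlabeled competitor peptide PRC23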
Settings: purified CAL PDZ, TMR-peptide fluorescence polarization, 1 h; at 24.9 µM; hits give high values

| SMILES | inhibition |
| --- | --- |
| COc1ccccc1C(=O)Nc1ccc(C)c(S(=O)(=O)N2CCCCC2)c1 | -7.43% |
| CC(=O)c1cccc(-c2ccc(CN3C(CC(C)C)C(=O)N(Cc4cn(CC5CCCCC5)nn4)CCS3(=O)=O)cc2)c1 (stereo not drawn) | -1.77% |
| CC(=O)c1ccc(OCCCC(=O)Nc2ccc(C)c(S(=O)(=O)N3CCOCC3)c2)cc1 | -2.79% |
| Cc1[nH]c2c(C(=O)N3CCCC(CCC(=O)NCc4ccccc4F)C3)cccc2c1C (stereo not drawn) | 46.8% (active) |
| Cc1c(C(N)=O)sc2ncn(CCOc3ccccc3)c(=O)c12 | 40.6% (active) |
| COc1cc(/C=C2/C(=O)ON=C2C)ccc1OCc1ccccc1F | -3.18% |
| O=C(NCc1ccc2c(c1)OCO2)c1cc(F)c(F)cc1Cl | -5.1% |
| C=CCn1c(SCc2ccccc2)nc2c1c(=O)[nH]c(=O)n2C | -10.1% |
| CC(C)n1cnc2c(NCc3ccccc3)cc(OCC3CCN(C)CC3)cc21 | 3.01% |
| CCC(CO)Oc1cc(NC(=O)c2cccc3ccccc23)c2ncn(C(C)C)c2c1 (stereo not drawn) | -1.65% |
| NC(=O)C1(Nc2ccc([N+](=O)[O-])cc2)CCCC1 | -0.108% |
| COc1ccc(C2CC(=O)NC(=O)C2)cc1 | -5.54% |
| Cc1cccc(C=CC(=O)c2ccc(Cl)cc2)c1 | -5.84% |
| CCN1CCN(CCNC(=O)c2ccc3c(c2)NC(=O)/C(=C\c2ccc(OC)c(OC)c2)S3)CC1 | 55.5% (active) |
| COc1cc(OC)cc(C(=O)NCC(=O)N2CCCCCCC2)c1 | 59.5% (active) |
| O=C(NCc1nnc(SCC(=O)N2CCCCCC2)o1)c1ccc(F)cc1 | -2.96% |
| O=C(O)CN1CCN(C(c2ccccc2)c2ccccc2)CC1 | 0.69% |
| CCOCc1nnc(NC(=O)CCS(=O)(=O)Cc2ccccc2)s1 | -2.55% |
| CCOc1ccc(-c2nc(C)sc2CC(=O)O)cc1 | -0.665% |
| C/C(=C\c1ccco1)CN1CCC(N2CCC(C(=O)N3CCOCC3)CC2)CC1 | 5.25% |
| CN(Cc1ccccc1)C(=O)c1ccc(COc2ccccc2)cc1 | -2.72% |
| Cc1ccc(S(=O)(=O)N(C)c2ccc(OCC(=O)NC3=NCCS3)cc2)cc1 | -1.61% |
| CN(CCc1ccccc1)C(=O)c1cccc(NC(=O)Cc2cccc(NC(=O)C3CCCN(C(=O)C4CCC4)C3)c2)c1 (stereo not drawn) | -1.08% |
| Cc1cc(CNC(=O)C2CCC(=O)N(CCc3ccc(Cl)cc3)C2)no1 (stereo not drawn) | 45.2% (active) |

| SMILES | inhibition |
| --- | --- |
| COc1cccc(CC(=O)Nc2nc(-c3ccc(OC)c(OC)c3)cs2)c1 | -0.162% |
| O=C(CCC(=O)N1CCN(S(=O)(=O)c2ccc(Cl)cc2)CC1)NCc1cccc(C(F)(F)F)c1 | -4.29% |
| O=C(C1CCN(Cc2ccc(Cl)cc2)CC1)N1CCN(Cc2ccc3c(c2)OCO3)CC1 | 2.38% |
| COc1ccccc1NC(=O)CN(c1ccccc1OC)S(=O)(=O)c1ccccc1 | 0.854% |
| Fc1ccc(NC(=S)N2CCc3[nH]c4ccccc4c3C2)cc1 | 0.223% |
| CCCCN1CC(COCc2ccccc2)OCCS1(=O)=O (stereo not drawn) | -4.9% |
| O=C(CCC1CCCN(Cc2ccc(O)c(Cl)c2)C1)NCc1ccccc1F (stereo not drawn) | -4.54% |
| CCn1c(SCC(=O)Nc2ccc(S(=O)(=O)Nc3onc(C)c3C)cc2)nnc1-c1ccccc1 | 30.7% (active) |
| Cc1ccc(C(=O)NCCNC(=O)c2ccccc2)cc1 | 10.7% |
| COc1ccc(C(CNC(=O)c2cccnc2SC)N2CCOCC2)cc1 (stereo not drawn) | -3.62% |
| Cc1cccn2c(=O)c(/C=C(\C#N)S(=O)(=O)c3ccc(Cl)cc3)c(N3CCC(C(N)=O)CC3)nc12 | 3.73% |
| CCOC(=O)c1ccccc1NC(=O)CSc1nc2c(sc(=S)n2CC)c(=O)[nH]1 | -5.33% |
| N#CCCN1CCN(S(=O)(=O)c2ccc(S(=O)(=O)NC3CCCCC3)cc2)CC1 | 49.3% (active) |
| CC[C@]12c3[nH]c4cc(CCC(=O)N(C)C)ccc4c3CCN1C(=O)[C@@H](CC(=O)NCC13CC4CC(CC(C4)C1)C3)C[C@@H]2C(=O)N1CCN(C(=O)C2CC2)CC1 | 5.74% |
| CCOC(=O)c1c(-c2ccc(-c3ccccc3)cc2)csc1NC(=O)CCC(=O)O | 39.2% (active) |
| Cc1ccc(NC(=S)N2CCCC(c3ccccc3)=N2)cc1 | 38.9% (active) |
| CCc1ccc(CN(C)C(C)C(=O)Nc2ccc(S(=O)(=O)N3CCCC3)cc2)cc1 (stereo not drawn) | 2.24% |
| COc1ccc(Cl)cc1NC(=O)C1CC(=O)N(c2ccc(F)cc2)C1 (stereo not drawn) | -7.15% |
| CC12CCCCC1=CC(=O)CC2 (stereo not drawn) | 28.3% |
| O=C(OCC(=O)N1CCN(c2ccccc2)CC1)c1ccc([N+](=O)[O-])s1 | 4.92% |
| Cc1ccc(NC(=O)C2CCC(C(C)(C)C)CC2)cc1S(=O)(=O)N1CCOCC1 (stereo not drawn) | -5.24% |
| CC1(c2ccc3ccccc3c2)NC(=O)NC1=O (stereo not drawn) | -8.76% |
| CCN(C[C@H]1N[C@@](CC)(C(=O)OC)[C@H]2C(=O)N(Cc3ccccc3)C(=O)[C@@H]12)S(=O)(=O)c1ccc(C(F)(F)F)cc1 | -1.59% |
| C/C(=N/NC(=O)c1cc(Cl)ccc1O)C12CC3CC(CC(C3)C1)C2 | 0.948% |

| SMILES | inhibition |
| --- | --- |
| Cc1ccc(S(=O)(=O)NC2CCCCCC2)cc1 | 0.011% |
| CN(CCc1ccccc1)C(=O)c1cccc(NC(=O)Cc2cccc(NC(=O)C3CCCN(C(=O)CCc4ccccc4)C3)c2)c1 (stereo not drawn) | -1.89% |
| CC(C)(C)NS(=O)(=O)NC(=O)C1=C(N2CCCC2)COC1=O | -3.4% |
| CC(C)(C)OC(=O)N1CCC(C(=O)Nc2cccc(C(=O)NCCc3ccccc3)c2)CC1 | -2.65% |
| CCN(CC(=O)Nc1cc(Cl)ccc1C)C(=O)CSCc1ccccc1 | -0.344% |
| C=CCNC(=S)N/N=C/c1ccc(OCc2ccccc2)cc1 | 51.2% (active) |
| CCC(Oc1ccccc1C)C(=O)Nc1ccc(S(=O)(=O)Nc2cc(C)on2)cc1 (stereo not drawn) | 71.5% (active) |
| CSc1ncnc2c1ncn2CC(=O)C1CCC2C3CCC4=CC(=O)CCC4(C)C3CCC12C (stereo not drawn) | 2.07% |
| COc1cccc(/C=C2/SC(=S)N(CC(=O)NC3C=CS(=O)(=O)C3)C2=O)c1 (stereo not drawn) | -6.25% |
| C=CCCC(=O)N1C[C@H]2CON(C)[C@H]2C[C@H]1c1cccc(Nc2ccccc2)c1 | 1.45% |
| CCOc1ccc(NC(=O)C2CC(=O)N=C(N)S2)cc1 (stereo not drawn) | -0.069% |
| COC1C(CO)OC(n2cnc3c(=S)nc(N)[nH]c32)C1O (stereo not drawn) | -4.66% |
| CCCCN(CC(=O)Nc1cccc(S(=O)(=O)N2CCCC2)c1)Cc1nc2ccccc2c(=O)[nH]1 | -3.98% |
| COc1ccc(Cc2nnc(NC(=O)c3ccc(OC)cc3OC)s2)cc1 | -2.81% |
| CCOc1cc(C(=O)N(Cc2ccccc2)c2ccc(C)cc2)ccc1OCC(=O)N1CCOCC1 | -2.56% |
| CCCCCC1CC(COc2ccccc2)OC1=O (stereo not drawn) | 8.53% |
| COc1cc(OC)cc(-c2c(C#Cc3ccsc3)c3cc(-c4ccc(OC)cc4F)ccc3n2C)c1 | 2.79% |
| O=C(O)C(=Cc1ccccc1[N+](=O)[O-])c1ccccc1 | -1.54% |
| COc1cccc(C=CC(=O)C=CC=Cc2ccccc2)c1 | 0.692% |
| Cn1c(=O)c(C(=O)Nc2ncccn2)c(O)c2ccccc21 | 35% (active) |
| Cc1c([N+](=O)[O-])c(N)nn1C | 46.7% (active) |
| CCCn1c(=O)c(C(=O)Nc2cc(C)ccn2)c(O)c2ccccc21 | -3.7% |
| Cc1cccc(OCc2nnc(SCc3nc4cc(C(F)(F)F)ccc4c(=O)[nH]3)o2)c1 | 1.6% |
| COc1ccc(CNC(=O)C[C@H]2C[C@H](C(=O)N3CCOCC3)[C@@]3(C)c4[nH]c5cc(CCC(=O)N(C)C)ccc5c4CCN3C2=O)cc1OC | -5.01% |

| SMILES | inhibition |
| --- | --- |
| CCC(CO)Oc1cc(NCc2ccccc2)c2ncn(C3CCCC3)c2c1 (stereo not drawn) | 2.05% |
| O=C1NC(c2ccc(-c3ccccc3[N+](=O)[O-])o2)C(C(=O)c2ccc(Cl)cc2)C(O)(C(F)(F)F)N1 (stereo not drawn) | -0.998% |
| COc1cc(/C=C/C(=O)OCC(=O)c2ccccc2)cc(OC)c1OC | -8.15% |
| CC(=O)c1ccc(NC(=O)CSC(=S)N2CCCC2)cc1 | -3.19% |
| O=C(Nc1ccc(NC(=O)c2ccccc2F)cc1)c1ccccc1F | 4.51% |
| C=CCC[C@H](Cc1ccc(F)cc1)C(=O)OC[C@@H](NC(=O)[C@@H](CC=C)CC(=O)N[C@H](CO)Cc1ccccc1)C(C)(C)C | 40.2% (active) |
| O=C1c2oc3ccc(Br)cc3c(=O)c2C(c2cccc(F)c2)N1CCO (stereo not drawn) | 3.36% |
| Cc1ncoc1C(=O)NCCC(c1ccccc1)c1ccccc1 | 56.7% (active) |
| CC(=O)OC1CCC2(C)C(=CCC3C4CC(=O)N(O)C(=O)C4(C)CCC32)C1 (stereo not drawn) | -3.51% |
| COC(=O)c1ccc(NCc2cc(O)ccc2O)cc1 | 0.712% |
| Cn1cncc1C#Cc1c(-c2ccsc2)sc2ccccc12 | -4.14% |
| CC(=O)OCC1(O)CC23CCC4c5ccoc5CCC4(C)C2CCC1C3 (stereo not drawn) | -3.61% |
| C=CCSc1nc2c(c(=O)[nH]c(=O)n2C)n1Cc1ccccc1 | 59.3% (active) |
| COc1cc2c(cc1OC)C1C(=O)c3cc(OS(C)(=O)=O)c(OC)cc3C1N(C)C2=O (stereo not drawn) | -1.26% |
| COc1cccc(/C=C/c2ccc3ccccc3n2)c1OC(C)=O | -0.936% |
| CC(C)(C)c1nnc2sc(SCC(O)=C(C#N)c3nc4ccccc4[nH]3)nn2c1=O | 43.7% (active) |
| O=C(Nc1ccn(CCCNCc2ccc3[nH]ccc3c2)c(=O)n1)OCc1ccccc1 | -6.18% |
| O=C(N[C@H]1C/C=C\C(c2cccc(F)c2)N(Cc2ccccc2)C(=O)C1)OCC1c2ccccc2-c2ccccc21 (stereo partly drawn) | -1.43% |
| CCN(CC)C(=O)[C@H]1C[C@H](CC(=O)NCC23CC4CC(CC(C4)C2)C3)C(=O)N2CCc3c([nH]c4cc(CCC(=O)N(C)C)ccc34)[C@]12C | -1.84% |
| CN1c2ccc(C=O)c3c(C=O)ccc(c23)N(C)C1(C)C | 67% (active) |
| CCOC(=O)C(=O)Nc1nc(-c2ccccc2)c(CC)s1 | 65.4% (active) |
